Test results taken from PubChem BioAssay (NCI).
About 83,000 compounds went through this panel and 20% of them were active in at least one assay; those are over-represented in the sample as a whole.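 Single-concentration screen, 48 h exposure, 96-well plates. Endpoint: percent growth. Below 10 = active.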 Values without a mark were called inactive. The source made the active and inactive calls.

Tests used:
Experiment in all cases: NCI-60 one-dose screen, 48 h (100 = growth as untreated, 0 = no growth, -100 = all killed)
Settings in all cases: 10 µM
[1] = tested on: RPMI-8226 leukemia
[2] = tested on: OVCAR-8 ovarian
[3] = tested on: OVCAR-5 ovarian
[4] = tested on: OVCAR-4 ovarian
[5] = tested on: SK-OV-3 ovarian
[6] = tested on: IGROV1 ovarian
[7] = tested on: OVCAR-3 ovarian
[8] = tested on: HS 578T breast
[9] = tested on: NCI/ADR-RES ovarian
[10] = tested on: T-47D breast
[11] = tested on: MDA-MB-435 melanoma
[12] = tested on: SW-620 colon
[13] = tested on: MCF7 breast
[14] = tested on: HCT-116 colon
[15] = tested on: HCC-2998 colon
[16] = tested on: KM12 colon
[17] = tested on: BT-549 breast

SMILES | growth [1] | growth [2] | growth [3] | growth [4] | growth [5] [%] | growth [6] | growth [7] | growth [8] | growth [9] | growth [10] | growth [11] | growth [12] | growth [13] | growth [14] | growth [15] | growth [16] | growth [17]
COc1cc(/C=N/NC(=O)c2ccccc2Nc2cccc(C(F)(F)F)c2)cc(OC)c1OC | 236% | 34.3% | 62.1% | 9.6% (active) | 16.1 | -17.1% (active) | -53.8% (active) | 12.2% | 12.6% | 29.6% | -34% (active) | 3.91% (active) | 5.18% (active) | 158% | 28.2% | 16.6% | 
COc1ccc(/C=C2/CN(CCC#N)C/C(=C\c3ccc(OC)cc3)C2=O)cc1 | -17.2% (active) | 1.11% (active) | 59.7% | 17.3% | 13.4 | 7.88% (active) | -26% (active) | 33.1% | 7.02% (active) | 39.4% | -30% (active) | -37.2% (active) | 10.4% | -68.2% (active) | -82.3% (active) |  | 
COc1ccc2c(c1)N(CCO)C1=C(C(=O)OC1)C2c1cc(OC)c(OC)c(OC)c1 (centres undefined) | 18.7% | 7.94% (active) | 39.8% | 51% | 20.6 | 9.98% (active) | -53.2% (active) | -6.85% (active) | -14.7% (active) | 71.9% | -48.2% (active) | 19.4% |  | 4.03% (active) |  | -43% (active) | 20.5%
O=C1OCC2=C1C(c1cccc(Cl)c1)c1cc3c(cc1N2CCO)OCCO3 (centres undefined) | 20.2% | 1.27% (active) | 30.3% | 56.2% | 26.1 | 22.2% | -52.2% (active) | -6.14% (active) | 0.234% (active) | 73.5% | -42.1% (active) | 18.7% | 18% |  |  | -32.8% (active) | 32.4%
CN1CCC(CNc2cc(C3(C(=O)Nc4cc(C(=O)Nc5ccc(Cl)c(C(F)(F)F)c5)ccc4F)CC3)ncn2)CC1 | -32% (active) | 44.3% | 71.6% | 81.1% | 45.9 | 54.8% | 29.4% | 13.6% | 86.7% | 63.7% | -53.1% (active) | -9.83% (active) | -43% (active) | 8.41% (active) | 22.8% | 36.1% | 
N#CSCC1CC(O)(c2ccccc2)CC(c2ccc(Cl)cc2)O1 (centres undefined) | 18.1% | 66.7% | 101% | 40% | 102 | -25.7% (active) | -36% (active) | 21% | 47.2% | 27.4% | 3.01% (active) | -53.5% (active) |  | 10.1% | 94.9% | 22.3% | -11.5% (active)
CC[C@H]1CCC/C=C/[C@@H]2C[C@H](O)C[C@H]2[C@H](O)/C=C/C(=O)O1 | -3.82% (active) | 0.0361% (active) | 7.93% (active) | 29% | 21.3 | -2.68% (active) | -58.5% (active) | 13.7% | 2.15% (active) | -81.1% (active) | 5.71% (active) | -69% (active) | -73% (active) | -67.8% (active) | -65.8% (active) | -70.5% (active) | 
CSCCCNC(=O)c1ccc2c(c1)/C(=C/c1[nH]c(C)cc1C)C(=O)N2 | 19.7% | 32.6% | 35.9% | 27.6% | 20.5 | -12.5% (active) | 45% | -13.5% (active) | 42.9% | 44.5% | 13.4% | 28.9% |  | 3.75% (active) | 30.3% | 17.1% | 9.33% (active)
Cc1ccc2oc3nc(C)c(C(=O)NCc4ccccc4)cc3c(=O)c2c1 | 86.1% | 92.5% | 86.8% | 85.3% | 116 | 103% | 99.7% | 106% | 63.4% | 63.5% | 65.5% | 77.5% | 45.6% | 60.6% | 35.4% | 28.6% | 
CC1=C(N2CCOCC2)C(N2CCOCC2)=C(C)C(=O)C1=O | 105% | 97.2% | 97.6% | 104% | 105 | 101% | 109% | 109% | 110% | 95.1% | 103% | 105% |  | 108% | 109% | 105% | 110%
Nc1ncnc2[nH]c(=O)[nH]c12 | 195% | 93.3% | 87.9% | 96.7% | 110 | 113% | 98.4% | 144% | 107% | 94.2% | 96.4% | 110% | 100% | 91.3% | 111% | 99.8% | 
CC(C)(C)c1ccc(N2CSC(=S)N(c3ccc(C(C)(C)C)cc3)C2)cc1 | 76.5% | 107% | 101% | 98.3% | 94.1 | 55.3% | 109% | 112% | 96.1% | 81.4% | 99.7% | 106% |  | 91.8% | 96.4% | 96.7% | 98.9%
COc1ccc2c(c1)sc1nc(-c3ccccc3)c(-c3ccsc3)n12 | 15.2% | 30.8% | 51.6% | 62.8% | 23.5 | 31.1% | -51.6% (active) | 3.75% (active) | 9.35% (active) | 57% | -39.6% (active) | 19.4% | 13.5% | 30.8% | 11.6% | 19.4% | 
CCN(CC)CCCOCCCNc1cc(OC)cc2cccnc12 | 80.3% | 92.1% | 102% | 26.6% | 97.3 | 75.2% | 65.9% | 100% | 95.4% | 33.9% | 112% | 99.9% | -3.69% (active) |  | 83.9% | 102% | 103%
O=C(Nc1ccncc1)C(=O)c1cn(S(=O)(=O)c2cccc3ccccc23)c2ccccc12 | 43.1% | 92.4% | 102% | 79.6% | 87.9 | 73.8% | 88.2% | 100% | 78.4% | 70.9% | -7.64% (active) | 71.4% | 52.3% | 45.8% | 64.8% | 55% | 
COc1cc(-c2cc(/C=C/C(=O)c3ccc(F)c(F)c3)[nH]n2)cc(OC)c1OC | 22.6% | 58.1% | 76% | 40.1% | 90 | 73.1% | 49.6% | 61.3% | 63.5% | 53.6% | 51.7% | 67.2% | 48.3% |  | 87.1% | 41% | 94.2%
CCCCCCCC(C)NCCO (centres undefined) | 107% | 98.7% | 111% | 118% | 93.6 | 103% | 101% | 99.4% | 111% | 100% | 97.6% | 106% | 97.9% | 111% | 105% | 102% | 
N=C(N)c1ccc(-c2ccc(-c3cccs3)o2)cc1 | -25.4% (active) | 60% | 70.3% | 41.6% | 79.4 | 67.5% | 71.7% | 70.3% | 71.5% | 43.8% | -49.3% (active) | -47.9% (active) |  | 7.25% (active) | -66% (active) |  | 85.2%
COc1ccc(-c2nc(-c3nc4cc(Cl)c(F)cc4[nH]3)c3ccccn23)cc1 | 8.97% (active) | 40.5% | 98% | 57.6% | 105 | 74.6% | 81.3% | 133% | 60.2% | 39.7% | 64.4% | 71.6% |  | 71.4% | 72.2% |  | 91%
